From PubChem BioAssay (Tox21)
Active and inactive are the calls of the source. The call rests on the fitted dose curve.

These molecules were tested against Muscarinic acetylcholine receptor M1 (Homo sapiens) (UniProt P11229) (assay: Cholinergic receptor muscarinic 1 (CHRM1) small molecule agonists, cell-based qHTS assay (AID 1963589; further: nearly all actives have a fitted effect of over 35% in size)). Details: CHRM1-CHO cells, agonist mode, calcium flux fluorescence; series mostly up to 76.8 µM; activation: at the top concentration.
Excerpt: National Center for Advancing Translational Sciences [NCATS]
Division of Preclinical Innovation [DPI]
U.S. Environmental Protection Agency [EPA]
National Institutes of Environmental Health Sciences [NIEHS]
National Toxicology Program [NTP]
U.S. Food and Drug Administration [FDA]
The CHRM1 is a muscarinic receptor. This receptor plays a crucial role in learning and memory processes and has long been identified as a promising therapeutic target for the improvement of cognitive decline in Alzheimer's disease (AD). The CHRM1-CHO cell line stably expressing human muscarinic acetylcholine receptor M1 (CHRM1) can be used for screening agonists and antagonists of interactions between CHRM1 and its ligands. The CHRM1-CHO Calcium Flux Assay is a homogeneous fluorescence-based assay for detecting the intracellular calcium level using FDSS kinetic plate reader system.
CHRM1-CHO cells were dispensed at 1000 cells/3uL/well in 1536-well black-clear bottom plates using a Multidrop Dispenser. After the assay plates were incubated at a 37 C/5% CO2 incubator for 18 h, 3 uL of Dye Loading Buffer was transferred to the assay plate by a Flying Reagent Dispenser. The assay plates were incubated at 37 C for 1h. For agonist mode, 23 nL of compounds dissolved in DMSO, positive controls or DMSO only was transferred to the assay plate by a pin tool. […] Each test compound was measured at 15 concentrations in three independent runs.
On the % scale 0 is the no-effect control and ±100 the full control effect.

Muscarinic acetylcholine receptor M1 (Homo sapiens), sequence (P11229 whole entry, looked up): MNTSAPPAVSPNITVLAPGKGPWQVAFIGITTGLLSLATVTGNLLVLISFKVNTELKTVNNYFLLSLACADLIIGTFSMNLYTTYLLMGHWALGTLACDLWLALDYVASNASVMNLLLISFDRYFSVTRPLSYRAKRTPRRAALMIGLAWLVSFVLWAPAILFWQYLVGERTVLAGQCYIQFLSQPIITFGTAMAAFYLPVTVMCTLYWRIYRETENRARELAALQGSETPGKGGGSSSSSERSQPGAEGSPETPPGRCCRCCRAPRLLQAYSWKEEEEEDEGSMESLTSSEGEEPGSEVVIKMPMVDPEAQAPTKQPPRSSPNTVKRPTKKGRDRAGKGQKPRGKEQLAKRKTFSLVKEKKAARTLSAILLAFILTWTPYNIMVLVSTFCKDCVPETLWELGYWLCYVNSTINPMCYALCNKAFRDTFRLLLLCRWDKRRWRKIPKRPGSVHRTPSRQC

Compound	activation	Potency
CC(=O)[O-].CC(=O)[O-].[Co+2]	-0.158% (inactive)	–
c1cc[c]([Sb]([c]2ccccc2)[c]2ccccc2)cc1	0.0255% (inactive)	–
COc1ncc(F)c2nc(S(=O)(=O)Nc3c(F)cccc3F)nn12	1.22% [at 35.3 µM] (inactive)	–
c1cc[n+]2c(c1)-c1cccc[n+]1CC2	-1.22% [at 35.3 µM] (inactive)	–
CC(C)CC(C)Nc1ccc(Nc2ccccc2)cc1 (stereo not given)	0.212% (inactive)	–
CCCCNC(=O)OCC#CI	–	inactive
O=CC=O	-0.022% (inactive)	–
Cc1ccc(S(=O)(=O)N[C@@H](CCCCN)C(=O)CCl)cc1	3.22% [at 35.3 µM] (inactive)	–
CC1NCCOC1c1ccccc1 (stereo not given)	-0.66% [at 35.3 µM] (inactive)	–
O=c1[nH]c(Cl)c(Cl)cc1Cl	0.866% (inactive)	–
CC(=O)[O-].[Tl+]	-0.107% (inactive)	–
O=c1[nH]c2ccccc2o1	-0.0302% (inactive)	–
O=C1OC(CCN2CCCCC2)OC1(c1ccccc1)c1ccccc1 (stereo not given)	-0.0508% [at 35.3 µM] (inactive)	–
O=[N+]([O-])c1ccc(Nc2ccccc2)cc1	–	inactive
CC(C)(CCl)C(=O)Cl	0.479% (inactive)	–
O=C(Nc1ccccc1-c1ccc(Cl)cc1)c1cccnc1Cl	1.68% (inactive)	–
CCOP(=S)(OCC)SCCl	-0.211% (inactive)	–
CN(C)CCc1c[nH]c2ccccc12	4.43% (inactive)	–
CCCCCCCCCCCCCC[P+](CCCCCC)(CCCCCC)CCCCCC (tested in a mixture with another compound)	0.123% (inactive)	–
CC(=O)O.CC(=O)O.CC(=O)O.CC(=O)O.CC(=O)O.CC(=O)O.CC(=O)O.O.O.[Cr].[Cr].[Cr]	-0.181% (inactive)	–

Compound	activation	Potency
O=NN(CCO)CCO	-0.105% (inactive)	–
OCC(c1ccc(Cl)cc1)c1ccc(Cl)cc1	17% (inactive)	–
O=S1(=O)OC(c2cc(Br)c(O)c(Br)c2)(c2cc(Br)c(O)c(Br)c2)c2ccccc21	-0.605% (inactive)	–
Nc1ccc(Cc2ccc(N)c(Cl)c2)cc1Cl	4.96% (inactive)	–
CC1(C)CC/C(=C/c2ccc(Cl)cc2)C1(O)Cn1cncn1 (stereo not given)	8.89% (inactive)	–
O=C(Cl)C(Cl)(Cl)Cl	10.3% (inactive)	–
CCCCNP(N)(N)=S	-0.0182% (inactive)	–
CCC(C)(NC(=O)c1cc(Cl)c(C)c(Cl)c1)C(=O)CCl (stereo not given)	9.19% (inactive)	–
Cc1cc(C)cc(OP(=O)(Oc2cc(C)cc(C)c2)Oc2cc(C)cc(C)c2)c1	0.3% (inactive)	–
CC1(C(=O)Nc2ccc(O)c(Cl)c2Cl)CCCCC1	-1.5% (inactive)	–
Cn1cc(C2=C(c3cn(C4CCN(Cc5ccccn5)CC4)c4ccccc34)C(=O)NC2=O)c2ccccc21	-5.21% [at 35.3 µM] (inactive)	–
CCS(=O)(=O)c1cccnc1S(=O)(=O)NC(=O)Nc1nc(OC)cc(OC)n1	-0.872% (inactive)	–
CCCC(C)C1(CC)C(=O)N=C(S)NC1=O (stereo not given)	0.99% [at 35.3 µM] (inactive)	–
CC(CC(C#N)(c1ccccc1)c1ccccc1)N(C)C (stereo not given)	-0.217% (inactive)	–
O=C(O)C(F)(F)C(F)(F)C(F)(F)C(F)(F)C(F)(F)F	-0.0769% (inactive)	–
CC(=O)[C@H]1CC[C@H]2[C@@H]3CC[C@H]4C[C@H](O)CC[C@]4(C)[C@H]3C(=O)C[C@]12C	0.125% [at 35.3 µM] (inactive)	–
CNNC	-0.0032% (inactive)	–
CCOP(O)OCC	-0.426% (inactive)	–
Cc1c([N+](=O)[O-])cc2c(c1[N+](=O)[O-])C(C)(C)CC2(C)C	-0.656% (inactive)	–
CN(CCCC(O)c1cccnc1)N=O (stereo not given)	-0.797% (inactive)	–
